# The whole screen tested about 5,500 compounds, of which about 2,000 (36%) were called active. About 18% were inconclusive and are not listed. The list shows a part of the results. A number with no mark means an inactive call. Rule as the data show it: active = normalized growth mostly below about 0.91 (no sharp cut-off); inconclusive = no clear call, values can overlap the other calls; inactive = mostly above about 0.92.
# Experiment: chemical genetic growth profiling, strain panel (AID 1159580);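 also: tested at 20 µM; growth read once vehicle control cultures reached saturation at 30 °C; 1 = growth at the plate median or of vehicle wells; lower values mean less growth of the strain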
# Settings: S. cerevisiae deletion strains, growth OD
smiles,measurement,setting,value
CCC(c1ccc(O)cc1)C(CC)c1ccc(O)cc1 (stereo not drawn),normalized growth,"locus YAL013W, strain DEP1, hits give low values",0.998
same,normalized growth,"locus YAL021C, strain ccr4, hits give low values",0.93
same,normalized growth,"locus YAL026C, strain drs2, hits give low values",0.835 (active)
same,normalized growth,"locus YAL030W, strain snc1, hits give low values",0.918 (active)
same,normalized growth,"locus YBL061C, strain skt5, hits give low values",0.982
same,normalized growth,"locus YBR009C, strain hhf1, hits give low values",0.77 (active)
same,normalized growth,"locus YBR021W, strain FUR4, hits give low values",0.972
same,normalized growth,"locus YBR023C, strain chs3, hits give low values",0.966
same,normalized growth,"locus YBR171W, strain sec66, hits give low values",0.993
same,normalized growth,"locus YBR229C, strain ROT2, hits give low values",0.993
same,normalized growth,"locus YBR231C, strain swc5, hits give low values",0.989
same,normalized growth,"locus YBR279W, strain paf1, hits give low values",0.95
same,normalized growth,"locus YCL011C, strain gbp2, hits give low values",0.858 (active)
same,normalized growth,"locus YCL016C, strain dcc1, hits give low values",0.95
same,normalized growth,"locus YCL029C, strain bik1, hits give low values",0.987
same,normalized growth,"locus YCL061C, strain MRC1, hits give low values",0.958
same,normalized growth,"locus YCL069W, strain vba3, hits give low values",0.951
same,normalized growth,"locus YCR088W, strain abp1, hits give low values",0.974
same,normalized growth,"locus YDL005C, strain med2, hits give low values",0.92
same,normalized growth,"locus YDL035C, strain GPR1, hits give low values",0.914
same,normalized growth,"locus YDL040C, strain nat1, hits give low values",0.998
same,normalized growth,"locus YDL074C, strain BRE1, hits give low values",0.878
same,normalized growth,"locus YDL101C, strain DUN1, hits give low values",0.989
same,normalized growth,"locus YDL134C, strain PPH21, hits give low values",0.998
same,normalized growth,"locus YDL185W, strain tfp1, hits give low values",0.995
same,normalized growth,"locus YDL192W, strain arf1, hits give low values",0.969
same,normalized growth,"locus YDR001C, strain nth1, hits give low values",0.997
same,normalized growth,"locus YDR069C, strain doa4, hits give low values",0.894 (active)
same,normalized growth,"locus YDR101C, strain arx1, hits give low values",0.968
same,normalized growth,"locus YDR137W, strain rgp1, hits give low values",0.415 (active)
same,normalized growth,"locus YDR150W, strain NUM1, hits give low values",1.01
same,normalized growth,"locus YDR159W, strain sac3, hits give low values",0.723 (active)
same,normalized growth,"locus YDR162C, strain NBP2, hits give low values",0.931
same,normalized growth,"locus YDR195W, strain ref2",1.02
same,normalized growth,"locus YDR297W, strain sur2, hits give low values",0.923
same,normalized growth,"locus YDR318W, strain mcm21, hits give low values",0.944
same,normalized growth,"locus YDR334W, strain swr1, hits give low values",1.02
same,normalized growth,"locus YDR335W, strain msn5, hits give low values",0.938
same,normalized growth,"locus YDR388W, hits give low values",0.966
same,normalized growth,"locus YDR392W, strain spt3, hits give low values",0.743
same,normalized growth,"locus YDR502C, strain sam2, hits give low values",0.959
same,normalized growth,"locus YEL003W, strain gim4, hits give low values",0.891 (active)
same,normalized growth,"locus YEL037C, strain rad23, hits give low values",1
same,normalized growth,"locus YEL061C, strain CIN8 (second series), hits give low values",1
same,normalized growth,"locus YEL061C, strain CIN8, hits give low values",1
same,normalized growth,"locus YER015W, strain faa2, hits give low values",0.901 (active)
same,normalized growth,"locus YER016W, strain bim1, hits give low values",0.94
same,normalized growth,"locus YER110C, hits give low values",1.01
same,normalized growth,"locus YER111C, strain swi4, hits give low values",1
same,normalized growth,"locus YER155C, strain BEM2 (second series), hits give low values",0.942
same,normalized growth,"locus YER155C, strain BEM2, hits give low values",1.02
same,normalized growth,"locus YER167W, strain BCK2, hits give low values",0.972
same,normalized growth,"locus YFR010W, strain ubp6, hits give low values",0.957
same,normalized growth,"locus YGL078C, strain dbp3, hits give low values",0.976
same,normalized growth,"locus YGL086W, strain mad1, hits give low values",0.958
same,normalized growth,"locus YGL167C, strain pmr1, hits give low values",0.987
same,normalized growth,"locus YGL173C, strain kem1, hits give low values",0.825 (active)
same,normalized growth,"locus YGL227W, strain vid30, hits give low values",0.994
same,normalized growth,"locus YGL240W, strain doc1, hits give low values",0.863 (active)
same,normalized growth,"locus YGL248W, strain PDE1, hits give low values",0.998
same,normalized growth,"locus YGL253W, strain hxk2, hits give low values",0.953
same,normalized growth,"locus YGR078C, strain PAC10, hits give low values",0.952
same,normalized growth,"locus YGR135W, strain pre9, hits give low values",0.968
same,normalized growth,"locus YGR229C, strain SMI1, hits give low values",0.813
same,normalized growth,"locus YGR252W, strain gcn5, hits give low values",0.902
same,normalized growth,"locus YHR013C, strain ard1, hits give low values",1.21 [resistant] (active)
same,normalized growth,"locus YHR027C, strain rpn1, hits give low values",0.933
same,normalized growth,"locus YHR030C, strain SLT2, hits give low values",0.993
same,normalized growth,"locus YHR079C, strain IRE1 (second series), hits give low values",0.971
same,normalized growth,"locus YHR094C, strain hxt1, hits give low values",0.999
same,normalized growth,"locus YHR129C, strain ARP1, hits give low values",1.01
same,normalized growth,"locus YHR142W, strain chs7, hits give low values",0.911
same,normalized growth,"locus YHR200W, strain rpn10, hits give low values",0.981
same,normalized growth,"locus YIL073C, strain SPO22, hits give low values",0.951
same,normalized growth,"locus YIL125W, strain kgd1, hits give low values",0.994
same,normalized growth,"locus YIR030C, strain dcg1, hits give low values",1.01
same,normalized growth,"locus YJL092W, strain hpr5, hits give low values",0.967
same,normalized growth,"locus YJL095W, strain BCK1 (second series), hits give low values",0.799 (active)
same,normalized growth,"locus YJL095W, strain BCK1, hits give low values",0.855
same,normalized growth,"locus YJL115W, strain asf1, hits give low values",1.02
same,normalized growth,"locus YJL129C, strain trk1, hits give low values",0.675 (active)
same,normalized growth,"locus YJL134W, strain LCB3, hits give low values",0.999
same,normalized growth,"locus YJL154C, strain vps35, hits give low values",0.996
same,normalized growth,"locus YJL164C, strain tpk1, hits give low values",0.687 (active)
same,normalized growth,"locus YJL166W, strain qcr8, hits give low values",0.812 (active)
same,normalized growth,"locus YJL168C, strain set2, hits give low values",0.994
same,normalized growth,"locus YJL187C, strain SWE1 (second series), hits give low values",0.964
same,normalized growth,"locus YJR043C, strain POL32, hits give low values",0.999

# Reference: PubChem BioAssay AID1159580 (chemical genetic matrix, 2015)
